{"source": "PubChem BioAssay (EPA / NIEHS)", "note": "Records with an inconclusive call do not appear. Activity calls are given as the source filed them. The calls were made as follows: active = hit-call score of the fitted dose curve at least 0.9, where 1 is the maximum; inconclusive = response in the unintended direction; inactive = score below 0.9."}
{"read-out": "sulfotransferase (SULT2A), SULT2A1 (gene 6822)", "assay": "CLD_SULT2A_24hr: CellzDirect (CLD) Gene Expression Assay for sulfotransferase (SULT2A) at 24 hours (AID 2283694)", "in_short": "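Primary human hepatocytes from two donor preparations were dosed daily with fresh solutions, vehicle 0.2% DMSO. At 24 h, lysates went to quantitative nuclease protection (qNPA) with S1 digestion and chemiluminescent readout. Cytotoxicity was annotated from phase-contrast morphology.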"}
{"smiles": "CSc1nnc(C(C)(C)C)c(=O)n1N", "outcome": "inactive"}
{"smiles": "N#CSCSC#N", "outcome": "inactive"}
{"smiles": "CCCSP(=O)(OCC)SCCC", "outcome": "inactive"}
{"read-out": "ABC Transporter (ABCB1), ABCB1 (gene 5243)", "assay": "CLD_ABCB1_48hr: CellzDirect (CLD) Gene Expression Assay for ABC Transporter (ABCB1) at 48 hours (AID 2283695);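 as to AC50: potency for induction meaning increase of mRNA over DMSO vehicle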", "in_short": "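Primary human hepatocytes from two donor preparations dosed daily on two consecutive days with 0.2% DMSO vehicle. Harvest at 48 h. ABCB1 mRNA quantified by qNPA with chemiluminescence and fitted for gain of signal versus DMSO.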"}
{"smiles": "COc1ccc(C(=CC(=O)N2CCOCC2)c2ccc(Cl)cc2)cc1OC", "AC50": "31 µM (active)"}
{"smiles": "C#CCC1=C(C)C(OC(=O)C2C(C=C(C)C)C2(C)C)CC1=O", "note": "(stereo not given)", "outcome": "inactive"}
{"smiles": "O=C(O)c1cc(Oc2ccc(C(F)(F)F)cc2Cl)ccc1[N+](=O)[O-]", "outcome": "inactive"}
{"smiles": "CCCCOC(=O)[C@@H](C)Oc1ccc(Oc2ccc(C#N)cc2F)cc1", "outcome": "inactive"}
{"smiles": "O=c1ccc(=O)[nH][nH]1", "outcome": "inactive"}
{"read-out": "glucuronosyltransferase (UGT1A1), UGT1A1 (gene 54658)", "assay": "CLD_UGT1A1_24hr: CellzDirect (CLD) Gene Expression Assay for glucuronosyltransferase (UGT1A1) at 24 hours (AID 2283696)", "in_short": "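Primary human hepatocytes from two donor preparations were dosed (0.2% DMSO vehicle) and harvested at 24 h; UGT1A1 mRNA induction was quantified by chemiluminescent qNPA, fitted as gain relative to DMSO.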"}
{"smiles": "COc1ccc(C(=CC(=O)N2CCOCC2)c2ccc(Cl)cc2)cc1OC", "outcome": "inactive"}
{"smiles": "S=C1NCCN1", "outcome": "inactive"}
{"smiles": "CCOP(=O)(OCC)Oc1cc(C)nc(C(C)C)n1", "outcome": "inactive"}
{"smiles": "CC(COc1ccc(Oc2ccccc2)cc1)Oc1ccccn1", "note": "(stereo not given)", "AC50": "4.08 µM (active)"}
{"smiles": "CSC1=N[C@@](C)(c2ccccc2)C(=O)N1Nc1ccccc1", "outcome": "inactive"}
{"smiles": "CCc1cnc(C2=NC(C)(C(C)C)C(=O)N2)c(C(=O)O)c1", "note": "(stereo not given)", "outcome": "inactive"}
{"smiles": "CC[C@H](C)[C@H]1O[C@]2(C=C[C@@H]1C)C[C@@H]1C[C@@H](C/C=C(\\C)[C@@H](O[C@H]3C[C@H](OC)[C@@H](O[C@H]4C[C@H](OC)[C@@H](NC)[C@H](C)O4)[C@H](C)O3)[C@@H](C)/C=C/C=C3\\CO[C@@H]4[C@H](O)C(C)=C[C@@H](C(=O)O1)[C@]34O)O2", "outcome": "inactive"}
{"smiles": "COc1cc(OC)nc(Sc2cccc(Cl)c2C(=O)O)n1", "outcome": "inactive"}
{"smiles": "CC(Oc1cccc(Cl)c1)C(=O)O", "note": "(stereo not given)", "outcome": "inactive"}
{"smiles": "CNC(=O)ON=C(SC)C(=O)N(C)C", "outcome": "inactive"}
{"smiles": "CC(=NC#N)N(C)Cc1ccc(Cl)nc1", "outcome": "inactive"}
{"smiles": "CN(C)NC(=O)CCC(=O)O", "outcome": "inactive"}
{"smiles": "C#CCC1=C(C)C(OC(=O)C2C(C=C(C)C)C2(C)C)CC1=O", "note": "(stereo not given)", "outcome": "inactive"}
{"smiles": "CSc1nnc(C(C)(C)C)c(=O)n1N", "outcome": "inactive"}
{"smiles": "O=C(O)c1cc(Oc2ccc(C(F)(F)F)cc2Cl)ccc1[N+](=O)[O-]", "outcome": "inactive"}
{"smiles": "CCCOCC(=Nc1ccc(Cl)cc1C(F)(F)F)n1ccnc1", "outcome": "inactive"}
{"smiles": "CCc1cccc(CC)c1N(COC)C(=O)CCl", "outcome": "inactive"}
{"smiles": "CNC(=O)ON=C(C)SC", "outcome": "inactive"}
{"smiles": "C[N+]1(C)CCCCC1", "outcome": "inactive"}
{"smiles": "Nc1nc(N)nc(NC2CC2)n1", "outcome": "inactive"}
{"smiles": "CCCCOC(=O)[C@@H](C)Oc1ccc(Oc2ccc(C#N)cc2F)cc1", "outcome": "inactive"}
{"smiles": "CCCSP(=O)(OCC)SCCC", "outcome": "inactive"}
{"smiles": "CCOP(=S)(OCC)OC(Cl)C(Cl)(Cl)Cl", "note": "(stereo not given)", "outcome": "inactive"}
{"smiles": "COP(=O)(NC(C)=O)SC", "note": "(stereo not given)", "outcome": "inactive"}
{"smiles": "O=c1ccc(=O)[nH][nH]1", "outcome": "inactive"}
{"smiles": "CCCOc1nn(C(=O)NS(=O)(=O)c2ccccc2C(=O)OC)c(=O)n1C", "outcome": "inactive"}
{"smiles": "CCOP(=O)(NC(C)C)Oc1ccc(SC)c(C)c1", "note": "(stereo not given)", "outcome": "inactive"}
{"smiles": "CCOP(=S)(OCC)SCCSCC", "AC50": "24.6 µM (active)"}
{"smiles": "CC(C)=CC1C(C(=O)OCN2C(=O)C3=C(CCCC3)C2=O)C1(C)C", "note": "(stereo not given)", "outcome": "inactive"}
{"read-out": "ABC Transporter (ABCB11), ABCB11 (gene 8647)", "assay": "CLD_ABCB11_48hr: CellzDirect (CLD) Gene Expression Assay for ABC Transporter (ABCB11) at 48 hours (AID 2283697)", "in_short": "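Primary human hepatocytes from two donor preparations dosed daily for two days at multiple concentrations; 0.2% DMSO vehicle. ABCB11 mRNA at 48 h by quantitative nuclease protection assay, chemiluminescence; fitted for induction versus DMSO.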"}
{"smiles": "CCOP(=O)(OCC)Oc1cc(C)nc(C(C)C)n1", "outcome": "inactive"}
{"smiles": "CC(COc1ccc(Oc2ccccc2)cc1)Oc1ccccn1", "note": "(stereo not given)", "outcome": "inactive"}
{"smiles": "CC[C@H](C)[C@H]1O[C@]2(C=C[C@@H]1C)C[C@@H]1C[C@@H](C/C=C(\\C)[C@@H](O[C@H]3C[C@H](OC)[C@@H](O[C@H]4C[C@H](OC)[C@@H](NC)[C@H](C)O4)[C@H](C)O3)[C@@H](C)/C=C/C=C3\\CO[C@@H]4[C@H](O)C(C)=C[C@@H](C(=O)O1)[C@]34O)O2", "outcome": "inactive"}
{"smiles": "COc1cc(OC)nc(Sc2cccc(Cl)c2C(=O)O)n1", "outcome": "inactive"}
{"smiles": "COP(=O)(OC)C(O)C(Cl)(Cl)Cl", "note": "(stereo not given)", "outcome": "inactive"}
{"smiles": "CCCCOC(=O)c1ccccc1C(=O)O", "outcome": "inactive"}
{"smiles": "CN(C)NC(=O)CCC(=O)O", "outcome": "inactive"}
{"smiles": "N#CSCSC#N", "outcome": "inactive"}
{"smiles": "CC1=NNC(=O)N(/N=C/c2cccnc2)C1", "outcome": "inactive"}
{"smiles": "C[N+]1(C)CCCCC1", "outcome": "inactive"}
{"smiles": "CCCCOC(=O)[C@@H](C)Oc1ccc(Oc2ccc(C#N)cc2F)cc1", "outcome": "inactive"}
{"smiles": "COP(=O)(NC(C)=O)SC", "note": "(stereo not given)", "outcome": "inactive"}
{"smiles": "CN(C)[C@@H]1C(=O)C(C(N)=O)=C(O)[C@@]2(O)C(=O)C3=C(O)c4c(O)cccc4[C@@](C)(O)[C@H]3[C@H](O)[C@@H]12", "outcome": "inactive"}
{"smiles": "O=c1ccc(=O)[nH][nH]1", "outcome": "inactive"}
{"smiles": "CCCOc1nn(C(=O)NS(=O)(=O)c2ccccc2C(=O)OC)c(=O)n1C", "outcome": "inactive"}
{"smiles": "CC(C)=CC1C(C(=O)OCN2C(=O)C3=C(CCCC3)C2=O)C1(C)C", "note": "(stereo not given)", "outcome": "inactive"}
{"read-out": "Cytochrome P450 3A4 (Homo sapiens) (UniProt P08684)", "assay": "CLD_CYP3A4_48hr: CellzDirect (CLD) Gene Expression Assay for xenobiotic metabolism (CYP3A4) at 48 hours (AID 2283698)", "in_short": "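Primary human hepatocytes from two donor preparations dosed daily for two days with multiple chemical concentrations, 0.2% DMSO vehicle. CYP3A4 mRNA at 48 h by quantitative nuclease protection assay, chemiluminescence, positive fit versus DMSO; cytotoxicity flagged morphologically.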"}
{"smiles": "COc1ccc(C(=CC(=O)N2CCOCC2)c2ccc(Cl)cc2)cc1OC", "AC50": "1.9 µM (active)"}
{"smiles": "CCOP(=O)(OCC)Oc1cc(C)nc(C(C)C)n1", "AC50": "20 µM (active)"}
{"smiles": "CC(COc1ccc(Oc2ccccc2)cc1)Oc1ccccn1", "note": "(stereo not given)", "AC50": "3.97 µM (active)"}
{"smiles": "CC(C)N(C(=O)SCC(Cl)=C(Cl)Cl)C(C)C", "AC50": "3.07 µM (active)"}
{"smiles": "CSC1=N[C@@](C)(c2ccccc2)C(=O)N1Nc1ccccc1", "outcome": "inactive"}
{"smiles": "CCc1cnc(C2=NC(C)(C(C)C)C(=O)N2)c(C(=O)O)c1", "note": "(stereo not given)", "outcome": "inactive"}
{"smiles": "CC[C@H](C)[C@H]1O[C@]2(C=C[C@@H]1C)C[C@@H]1C[C@@H](C/C=C(\\C)[C@@H](O[C@H]3C[C@H](OC)[C@@H](O[C@H]4C[C@H](OC)[C@@H](NC)[C@H](C)O4)[C@H](C)O3)[C@@H](C)/C=C/C=C3\\CO[C@@H]4[C@H](O)C(C)=C[C@@H](C(=O)O1)[C@]34O)O2", "outcome": "inactive"}
{"smiles": "COc1cc(OC)nc(Sc2cccc(Cl)c2C(=O)O)n1", "AC50": "35.2 µM (active)"}
{"smiles": "CC(=NC#N)N(C)Cc1ccc(Cl)nc1", "outcome": "inactive"}
{"smiles": "CCCCOC(=O)c1ccccc1C(=O)O", "outcome": "inactive"}
{"smiles": "CN(C)NC(=O)CCC(=O)O", "outcome": "inactive"}
{"smiles": "C#CCC1=C(C)C(OC(=O)C2C(C=C(C)C)C2(C)C)CC1=O", "note": "(stereo not given)", "AC50": "14.1 µM (active)"}
{"smiles": "N#CSCSC#N", "outcome": "inactive"}
{"smiles": "CCCOCC(=Nc1ccc(Cl)cc1C(F)(F)F)n1ccnc1", "AC50": "1.89 µM (active)"}
{"smiles": "CC1=NNC(=O)N(/N=C/c2cccnc2)C1", "outcome": "inactive"}
{"smiles": "CCc1cccc(CC)c1N(COC)C(=O)CCl", "outcome": "inactive"}
{"smiles": "CNC(=O)ON=C(C)SC", "outcome": "inactive"}
{"smiles": "CCOP(=S)(OCC)OC(Cl)C(Cl)(Cl)Cl", "note": "(stereo not given)", "AC50": "9.51 µM (active)"}
{"smiles": "CN(C)[C@@H]1C(=O)C(C(N)=O)=C(O)[C@@]2(O)C(=O)C3=C(O)c4c(O)cccc4[C@@](C)(O)[C@H]3[C@H](O)[C@@H]12", "outcome": "inactive"}
{"smiles": "CCCOc1nn(C(=O)NS(=O)(=O)c2ccccc2C(=O)OC)c(=O)n1C", "AC50": "36.4 µM (active)"}
{"smiles": "CCOP(=S)(OCC)SCCSCC", "AC50": "20 µM (active)"}
{"smiles": "CC(C)=CC1C(C(=O)OCN2C(=O)C3=C(CCCC3)C2=O)C1(C)C", "note": "(stereo not given)", "AC50": "0.152 µM (active)"}
